# Assay outcomes from PubChem.
# Compounds with a hit are over-represented: about 2.4% of the library has one in this group of screens.
# D2 antag – antagonists of human D2 dopamine receptor. P14416. HEK293 TREx D2 cells, calcium flux, dopamine EC80. inhibition, % at 10 µM. 2% of 340,000 active; in the data active means inhibition above about 30%; inactive means below that, where a call was filed
#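 Tetracycline-induced HEK293 TREx cells expressing D2 receptor forced-coupled to calcium signalling, loaded with no-wash calcium dye. Compounds added and calcium flux read 180 s, then dopamine added at EC80 and read a further 180 s.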
# D2 ag-1 – agonists of human D2 dopamine receptor. HEK293 T-REx D2 cells, calcium flux agonist mode. activation, % at 2 µM. 0.53% of 340,000 active. AID 485358;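 active means activation over 3 SD above normal in the single-dose calcium agonist read, cut at about 30% in these data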
#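 Tetracycline-induced HEK293 Trex cells with D2 receptor force-coupled to calcium signaling, plated overnight at 30 C and loaded with no-wash calcium dye. Calcium flux read kinetically for 180 s after compound addition; responses flag agonists.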
# D2 ag-2 – agonists of human D2 dopamine receptor (beta-arrestin). activation, % (no concentration beside the values). P14416. 0.084% of 360,000 active. AID 624465. DiscoveRx PathHunter D2 beta-arrestin, luminescence, 90 min; 100% = 57 uM dopamine signal; in the data active means activation above about 40%; inconclusive means between about 15% and that limit
#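 Agonist mode: compounds alone added to overnight-plated D2 PathHunter cells for 90 min at 37 C, with 57 uM final dopamine (EC100) defining full response. Beta-arrestin recruitment detected by chemiluminescent reagent, read after 1 h at ambient temperature.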
# D2 PAM-1 – positive allosteric modulators of human D2 dopamine receptor; AID 624464; 0.23% of 360,000 active; DiscoveRx D2 beta-arrestin cells, luminescence, 90 min; 100% = 57 uM dopamine signal; potentiation, % (no concentration beside the values); P14416; in the data active means potentiation above about 50%; inconclusive means mostly about 30% to 49%
#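 PathHunter D2 cells, attached overnight at 37 deg C, received compound in DMSO plus dopamine at EC20 (50 nM final) for 90 min at 37 deg C. Beta-arrestin recruitment was read as luminescence after 1 h with detection reagent at ambient temperature.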
# D2 PAM-2 – positive allosteric modulators of human D2 dopamine receptor | P14416 | HEK293 T-REx D2, calcium flux, EC20 dopamine potentiation | potentiation, % at 10 µM | 0.34% of 340,000 active | AID 485347;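 active means potentiation over 3 SD above the plate norm, cut at about 30% in these data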
#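 Cells plated with tetracycline inducer and held overnight at 30 C; calcium dye loaded 30–90 min at room temperature; baseline taken, compound added and read 180 s; EC20 dopamine then added and read 180 s.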
# D3 ag – confirmation of human D3 dopamine receptor agonists, beta-arrestin. DiscoveRx D3 beta-arrestin cells, luminescence, 90 min. shares compounds with D2 ag-1. AID 720506. Potency, µM (series often up to 76.9 µM), hits mostly activators. 4% of 2,300 active; further: nearly all actives have a fitted effect of over 70% in size
# Target sequence (P35462 whole entry, looked up): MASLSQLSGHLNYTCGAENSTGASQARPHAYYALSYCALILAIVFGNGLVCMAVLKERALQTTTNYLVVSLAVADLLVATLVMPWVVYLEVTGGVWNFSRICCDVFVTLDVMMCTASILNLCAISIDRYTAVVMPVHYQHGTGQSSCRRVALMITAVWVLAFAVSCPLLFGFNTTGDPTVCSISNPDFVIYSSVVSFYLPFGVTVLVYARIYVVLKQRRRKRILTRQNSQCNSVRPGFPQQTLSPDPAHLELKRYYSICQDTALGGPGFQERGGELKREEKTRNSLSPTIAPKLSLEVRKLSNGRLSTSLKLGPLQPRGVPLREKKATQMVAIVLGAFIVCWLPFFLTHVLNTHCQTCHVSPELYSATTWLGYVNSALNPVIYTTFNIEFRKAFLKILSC
# D2 ag-3 – activates human D2 dopamine receptor in D3 counterscreen. Potency, µM (highest dose often 76.9 µM), actives largely listed as activators. 5.9% of 2,300 active. DiscoveRx PathHunter D2 beta-arrestin, luminescence, 90 min; response scale: percent relative to full dopamine signal. shares compounds with D2 ag-1; further: nearly all actives have a fitted effect of over 70% in size
# Numbers stand for hits; - = inactive; ? = inconclusive; . = no result shown; ! = a repeat was not active. Unless noted, the call rests on the fitted dose curve; in most records, active means well fitted activation curve with a large enough effect; inconclusive means small, poorly fitted or top-dose-only effect; inactive means flat fitted curve, though single readings scatter.
SMILES,D2 antag,D2 ag-1,D2 ag-2,D2 PAM-1,D2 PAM-2,D3 ag,D2 ag-3
OC(COc1ccc2c(c1)OCO2)CN1CCN(c2ccc(F)cc2)CC1 (stereo unspecified),75.8,-,-,-,-,-,-
CS(=O)(=O)N(CC(=O)N1CCOCC1)c1cccc(Cl)c1,.,.,-,-,.,.,.
COc1ccc([C@H]2CC(=O)C=C(c3cccc(OCc4ccccc4)c3)C2)cc1,-,-,-,-,-,-,-
CCN(Cc1ccccc1)C(=O)Cn1c(=O)n(-c2cccc(C)c2)c(=O)c2c1c1cc(OC)ccc1n2C,.,-,.,.,-,.,.
CCOC(=O)c1sc(NC(=O)CSCc2c(C)noc2C)nc1C,-,-,-,-,-,-,-
Cc1cc(C)cc(NC(=O)CCC(=O)Nc2nnc(C(F)(F)F)s2)c1,-,-,-,-,-,.,.
O=C(O)C1C2C=CC(C3CC23)C1C(=O)NCCc1ccccc1 (stereo unspecified),-,32,-,-,-,-,-
O=C(CCNS(=O)(=O)c1ccc2c(c1)CCN2C(=O)C1CC1)N1CCN(c2ccc(F)cc2)CC1,.,-,.,.,-,.,.
OCCC1CN(C/C=C/c2ccco2)CCN1Cc1ccccc1 (stereo unspecified),-,-,-,-,-,-,-
CCOc1cc(N2CCOCC2)c(OCC)cc1NC(=O)COc1cccc(CC)c1,-,-,-,-,-,-,-
COc1ccc([C@H]2CC(=O)C=C(c3ccc(OC)cc3OC)C2)cc1,-,-,-,-,-,-,-
C[N+](C)(C)CCOC(=O)CCC(=O)OCC[N+](C)(C)C,.,.,-,-,.,.,.
CCN(CC)S(=O)(=O)c1ccc(C(=O)OCCN2C(=O)c3cccc4c(N5CCOCC5)ccc(c34)C2=O)cc1,-,-,-,-,-,.,.
O=C(NCCc1ccccc1)c1coc(=O)c(Br)c1,-,39,-,-,-,-,-
Cc1[nH]nc2c1C1(CCN(Cc3ccccc3)CC1)C(C#N)=C(N)O2,.,.,-,-,.,-,-
CC(=O)Nc1cccc(NC(=O)CSc2nc(C3CC3)nc3ccccc23)c1,34,-,-,-,-,-,-
Cc1cc(S(=O)(=O)C(CNC(=O)c2ccc(OC(C)C)cc2)c2cccs2)ccc1F (stereo unspecified),.,-,.,.,-,.,.
Cc1ccc(NCc2cccn2-c2nnc(N3CCC(C(=O)NCCc4ccc(Cl)cc4)CC3)s2)cc1,.,-,.,.,-,.,.
O=C(Nc1ccon1)c1nc[nH]c1C(=O)N1CCc2ccccc2C1,-,-,-,-,-,-,-
COc1ccc(-c2[nH]ncc2CN2CCCN(C(=O)c3ccco3)CC2)cc1F,.,.,-,-,-,-,-
CC1CC(C)CN(CCCNC(=O)CN2C(=O)CSc3ccc(S(=O)(=O)N4CCOCC4)cc32)C1 (stereo unspecified),40.2,-,-,-,-,-,-
OC1(CNCc2ccccc2)C2CC3CC(C2)CC1C3 (stereo unspecified),56,49,-,-,-,-,-
CCC(c1nnnn1C1CCCC1)N1CCN(c2ccccc2F)CC1 (stereo unspecified),-,-,-,-,-,.,.
O=C(Nc1nnc(S(=O)(=O)N2CCOCC2)s1)c1ccccc1Cl,-,52!,-,-,-,-,-
CCCN(CCC)CCOc1cc(C)ccc1C(C)C,.,.,?,-,.,-,?
SMILES,D2 antag,D2 ag-1,D2 ag-2,D2 PAM-1,D2 PAM-2,D3 ag,D2 ag-3
Cn1nc(-c2ccc(OCC(=O)Nc3ccc(Cl)cc3)cc2)c2ccccc2c1=O,.,-,.,.,-,.,.
O=C(COc1cccc(F)c1)NNC(=O)Cc1ccc(S(=O)(=O)N2CCOCC2)s1,-,-,-,-,-,-,-
CC(=O)CSc1nnc(-c2ccc(S(=O)(=O)N3CCOCC3)cc2)n1C,.,.,-,-,.,-,-
CCCN(CCC)S(=O)(=O)c1ccc(C(=O)OCCN2C(=O)c3cccc4c(N5CCOCC5)ccc(c34)C2=O)cc1,-,62.0,-,-,-,-,-
Cc1ccc(S(=O)(=O)N2CCOCC2)cc1NC(=O)CNCc1ccccn1,33,52,?,-,-,7.9µM,?
CCOC(=O)c1cccc(NC(=O)c2cnccn2)c1,.,.,-,-,-,-,-
CCc1ccccc1NC(=O)CCCN1C(=O)c2cccnc2C1=O,-,41,-,-,-,-,-
Cc1ccc(/C(N)=N/OC(=O)c2cc(-c3ccccc3)nc3ccccc23)cc1,-,-,-,-,-,.,.
COc1ccccc1OCC(=O)NC1CCSc2ccccc21 (stereo unspecified),-,-,-,-,-,-,-
Cc1ccc(OCC(O)CN2CCN(c3ccccn3)CC2)c(C)c1 (stereo unspecified),64,71,?,-,-,?,?
CC(=O)Nc1cc(NC(C)=O)c2nc(N)sc2c1,-,-,-,-,-,-,-
COc1cc(CN2CCN(CCCc3ccccc3)CC2CCO)cc(OC)c1 (stereo unspecified),65,63,-,-,-,-,-
O=C(c1ccc2c3c(cccc13)CC2)C1CCCN(C(=O)c2ccc[n+]([O-])c2)C1 (stereo unspecified),-,-,-,-,-,-,-
Cc1ccccc1CNC(=O)CN1CCSc2ccccc21,.,-,.,.,-,.,.
Cc1cc(N/N=C/c2ccccc2O)nc(-c2ccccc2O)n1,-,-,-,-,-,.,.
COc1cc(C(C)=O)ccc1OCC(O)CN1CCN(c2ccccc2)CC1 (stereo unspecified),85,85,46,-,-,?,?
COc1ccc(C2CC(=O)C=C(O)C2)cc1 (stereo unspecified),-,53,-,-,-,-,-
Clc1cccc(Cl)c1CN1CCN(c2ncccn2)CC1,46.3,55.0,?,-,-,-,?
CCC(=O)N1CCc2cc(S(=O)(=O)NC(C(=O)NCCc3ccc(OC)c(OC)c3)C(C)C)ccc21 (stereo unspecified),.,-,.,.,-,.,.
OC1(Cc2cc(-c3ccccc3)no2)CCN(CCCc2ccccc2)CC1,73,46,-,-,-,?,-
O=C(NCCCN1CCN(c2ccc(F)cc2)CC1)c1cc2c(Cl)nc3ccccc3c2s1,.,-,.,.,.,.,.
O=C(CNS(=O)(=O)c1ccccc1)OCc1cccc([N+](=O)[O-])c1,-,41,-,-,-,-,-
O=C(Nc1nnc(SCc2ccc(F)cc2)s1)C1CC(=O)N(c2ccc3c(c2)OCCO3)C1 (stereo unspecified),-,43,-,-,-,-,-
COc1ccc(N=C(N)SCc2ccccn2)cc1,45,33,-,-,-,-,-
CC(NC(=O)c1ccco1)C(=O)N1CCN(c2ccccc2)CC1 (stereo unspecified),-,-,-,-,-,.,.
